{"source": "PubChem BioAssay AID602137", "about": "(NMMLSC, 2011)", "note": "Unmarked numbers belong to inactive results.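 The calls were made as follows: active = EC50 at most 10 µM with percent response changing by at least 30% across doses, from a valid fit; inactive = the rest.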"}
{"test": "disruption of GST–glutathione bead interaction – biochemical, flow cytometry beads, round 1, counter-screen for Rab7 GTPase inhibitor project, SAR follow-up (AID 602137)", "conditions": "GST-GFP on GSH beads; series mostly up to 100 µM; percent response (bead binding): at the top concentration", "units": {"percent response (bead binding)": "%"}}
{"compound": "CC1(C)Cc2c(sc(NC(=S)Nc3ccccc3)c2C(=O)O)CO1", "percent response (bead binding)": 99.4}
{"compound": "COc1cccc(C(=O)NC(=S)Nc2sc3c(c2C(=O)O)CC(C)(C)OC3)c1", "percent response (bead binding)": 92.6}
{"compound": "CCOC(=O)c1c(NC(=O)Nc2ccc(C)cc2)sc2c1CCN(C)C2", "percent response (bead binding)": 111}
{"compound": "CC1(C)Cc2c(sc(NC(=S)NC(=O)c3cccc(Br)c3)c2C(=O)O)CO1", "percent response (bead binding)": 93.9}
{"compound": "CC1(C)Cc2c(sc(NC(=S)NC(=O)c3ccccc3Br)c2C(=O)O)CO1", "percent response (bead binding)": 99}
{"compound": "CN1CCc2c(sc3nc(Nc4ccc(F)cc4)oc(=O)c23)C1", "percent response (bead binding)": 104}
{"compound": "CCOC(=O)c1c(N)sc2ccccc12", "percent response (bead binding)": 85}
{"compound": "CC(C)(C)OC(=O)c1c(NC(=S)NC(=O)c2ccccc2)sc2c1CCOC2", "percent response (bead binding)": 101}
{"compound": "COC(=O)c1c(NC(=S)NC(=O)c2ccccc2)sc2c1CC(C)(C)OC2", "percent response (bead binding)": 100}
{"compound": "CCOC(=O)c1c(NC(=S)Nc2ccccc2)sc2c1CC(C)(C)OC2", "percent response (bead binding)": 107}
{"compound": "CC1(C)Cc2c(sc(NC(=S)NC(=O)c3cccc(F)c3)c2C(=O)O)CO1", "percent response (bead binding)": 88}
{"compound": "CC1(C)Cc2c(sc(NC(=O)Cc3ccccc3)c2C(=O)O)CO1", "percent response (bead binding)": 104}
{"compound": "CC1(C)Cc2c(sc(NC(=O)NC(=O)c3ccccc3)c2C(=O)O)CO1", "percent response (bead binding)": 104}
{"compound": "O=C(C#Cc1ccccc1)c1cccc([N+](=O)[O-])c1", "percent response (bead binding)": 105}
{"compound": "CC1Cc2c(sc(NC(=S)NC(=O)c3ccccc3)c2C(=O)O)CO1", "note": "(stereo not given)", "percent response (bead binding)": 98.8}
{"compound": "CCOC(=O)c1c(NC(=O)Nc2ccc(F)cc2)sc2c1CCN(C)C2", "percent response (bead binding)": 105}
{"compound": "CC1(C)Cc2c(sc(NC(=S)NC(=O)c3ccccc3F)c2C(=O)O)CO1", "percent response (bead binding)": 95.3}
{"compound": "CCOC(=O)c1c(NC(=O)NC(C)(C)C)sc2c1CCN(C)C2", "percent response (bead binding)": 109}
{"compound": "COC(=O)c1c(N)sc2c1CC(C)(C)OC2", "percent response (bead binding)": 105}
{"compound": "Cc1ccc(Nc2nc3sc4c(c3c(=O)o2)CCN(C)C4)cc1", "percent response (bead binding)": 98.2}
{"compound": "CC1(C)Cc2c(sc(NC(=S)NC(=O)c3ccc(Br)cc3)c2C(=O)O)CO1", "percent response (bead binding)": 95.1}
{"compound": "CN1CCc2c(sc(NC(=O)Nc3ccc(F)cc3)c2C(=O)O)C1", "percent response (bead binding)": 91.8}
{"compound": "O=C(NC(=S)Nc1sc2c(c1C(=O)O)CCOC2)c1ccccc1", "percent response (bead binding)": 98.4}
{"compound": "CCOC(=O)c1c(NC(=S)NC(=O)c2ccccc2)sc2ccccc12", "percent response (bead binding)": 108}
{"compound": "CC1(C)Cc2c(sc(NC(=S)NC(=O)c3ccccc3)c2C(=O)O)CO1", "percent response (bead binding)": 102}
{"compound": "NS(=O)(=O)c1ccc(N2N=C(c3ccccc3)CC2c2ccccc2)cc1", "note": "(stereo not given)", "percent response (bead binding)": 104}
{"compound": "Cc1ccc(NC(=O)Nc2sc3c(c2C(=O)O)CCN(C)C3)cc1", "percent response (bead binding)": 105}
{"compound": "COc1ccc(C(=O)NC(=S)Nc2sc3c(c2C(=O)O)CC(C)(C)OC3)cc1", "percent response (bead binding)": 93.3}
{"compound": "CC1(C)CCc2sc(NC(=S)NC(=O)c3ccccc3)c(C(=O)O)c2C1", "percent response (bead binding)": 92}
{"compound": "COc1ccc(C2CC(c3ccccc3)=NN2c2ccc(S(N)(=O)=O)cc2)cc1", "note": "(stereo not given)", "percent response (bead binding)": 103}
